The nature of assay [1]: Nuclear factor erythroid 2-related factor 2/antioxidant responsive element (Nrf2/ARE) small molecule agonists: qHTS cell viability counter screen in human keratinocytes (AID 1919968; active = well fitted curve in the direction sought with a large enough effect in the repeat runs; an effect the other way counts as inactive or inconclusive; also: nearly all actives have a fitted effect of over 55% in size; also: potency is read from the fitted curve at half-maximal effect). An outline of the steps:
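Cytotoxicity was multiplexed with the Nrf2/ARE luciferase assay in the same wells. Stably transfected HaCaT keratinocytes were treated with test compounds for 23 h at 37 C. Cell viability was then measured by CellTiter-Fluor fluorescence.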
(Quantitative high-throughput screening tests each substance at several concentrations.)

Assay [2] in a line: Nuclear factor erythroid 2-related factor 2/antioxidant responsive element (Nrf2/ARE) small molecule agonists: luciferase reporter gene qHTS assay in human keratinocytes (AID 1919969). Also: nearly all actives have a fitted effect of over 35% in size.
In assay [3] the target is Gonadotropin-releasing hormone receptor (Homo sapiens) (UniProt P30968). The experiment in a line: Human gonadotropin-releasing hormone receptor (GnRHR) small molecule agonists, calcium flux assay in GnRHR-HEK293 cells (AID 1920063). Also: nearly all actives have a fitted effect of over 35% in size. An outline of the steps:
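Agonist activity was measured as intracellular calcium flux in HEK293 cells engineered to stably express human GnRHR. After dye loading for 1 hour at 37 C, compounds in DMSO were added and fluorescence was followed for 3 minutes.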
On the technique in general: Calcium assays in cells follow changes in intracellular calcium, usually with a dye or a luminescent sensor.

For assay [4], the target named is KiSS-1 receptor (Homo sapiens) (UniProt Q969F8). The experiment in a line: Human kisspeptin (KISS1R) small molecule agonists, calcium flux assay in KISS1R-HEK293 cells (AID 1920064; active = well fitted curve in the direction sought with a large enough effect in the repeat runs; an effect the other way counts as inactive or inconclusive). An outline of the steps: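 Agonist activity is monitored as intracellular calcium rise in engineered HEK293 cells carrying human KISS1R. Cells are dye-loaded for 1 h at 37 C before compound addition, and fluorescence is recorded for 3 min.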

A short description of assay [5]: p53 small molecule agonists, cell-based qHTS assay with human liver microsomes (AID 1963577). A digest of the protocol:
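Fluorescence of the beta-lactamase reporter in p53RE-bla cells, detected with LiveBLAzer substrate (2 h, room temperature, dark), served as the read-out after 16 h compound exposure at 37 C with human liver microsomes and NADPH, each 0.5 mg/mL final.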

Assay [6] can be described thus: p53 small molecule agonists, cell-based qHTS assay with rat liver microsomes (AID 1963578). An outline of the steps:
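Cells carrying a p53 response element–beta-lactamase reporter were plated and rested 5 h, then dosed with compound in DMSO plus rat liver microsomes and NADPH, each at 0.5 mg/mL final. After 16 h at 37 C, LiveBLAzer substrate was added for 2 h.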

Assay [7] is described as follows: p53 small molecule agonists, cell-based qHTS assay with human liver microsomes: qHTS cell viability counter screen (AID 1963579). Also: nearly all actives have a fitted effect of over 45% in size. A digest of the protocol: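 Cytotoxicity counter screen: p53RE-bla, 4,000 cells/well; 5 h settle, 37 C/5% CO2; cpd + HLM 0.5 mg/mL + NADPH 0.5 mg/mL (final); 16 h, 37 C; CellTiter-Glo, 30 min RT, luminescence.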
Assay [8] in a line: p53 small molecule agonists, cell-based qHTS assay: qHTS cell viability counter screen (AID 1963581). Also: nearly all actives have a fitted effect of over 45% in size. Also: potency is read from the fitted curve at half-maximal effect. A digest of the protocol:
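Viability was counter-screened in parallel with the p53 agonist reporter by measuring intracellular ATP luminescence in the same HCT-116 p53RE-bla wells after 16 h compound treatment at 37 C.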

In assay [9] the target is 5-hydroxytryptamine receptor 2A (Homo sapiens) (UniProt P28223). The experiment in a line: 5-hydroxytryptamine receptor 2A (HTR2A) small molecule antagonists, cell-based qHTS assay (AID 1963586). Also: nearly all actives have a fitted effect of over 45% in size. A digest of the protocol:
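CHO cells stably expressing human HTR2A were plated for 18 h at 37 C, then loaded with calcium dye for 1 h. Compounds were preincubated 5 min at room temperature before DOI (4 nM solution) was added. Kinetic fluorescence was read for 3 min.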

Assay [10] has the same target. Kind of assay: 5-hydroxytryptamine receptor 2A (HTR2A) small molecule agonists, cell-based qHTS assay (AID 1963587). Also: nearly all actives have a fitted effect of over 30% in size. Also: potency is read from the fitted curve at half-maximal effect. An outline of the steps:
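Kinetic calcium-flux fluorescence (2 min, 1 sec intervals) after compound addition in agonist mode. HTR2A-CHO cells were cultured 18 h, then dye-loaded 1 h at 37 C.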

Assay [11] addresses Muscarinic acetylcholine receptor M1 (Homo sapiens) (UniProt P11229). The experiment in a line: Cholinergic receptor muscarinic 1 (CHRM1) small molecule antagonists, cell-based qHTS assay (AID 1963588). Also: nearly all actives have a fitted effect of over 40% in size. An outline of the steps:
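Compounds were tested at 15 concentrations in three independent runs. Dye-loaded CHRM1-CHO cells were exposed 5 min at room temperature before stimulation by acetylcholine added at 50nM. Intracellular calcium was read kinetically on FDSS for 3 min.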

Assay [12] has the same target. Kind of assay: Cholinergic receptor muscarinic 1 (CHRM1) small molecule agonists, cell-based qHTS assay (AID 1963589). Also: nearly all actives have a fitted effect of over 35% in size. An outline of the steps:
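Cells were plated and incubated 18 h at 37 C/5% CO2, loaded with calcium dye for 1 h at 37 C, then treated with compounds in DMSO. Fluorescence was recorded kinetically at 1 sec intervals.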

Assay [13] can be described thus: cAMP Responsive Elements (CRE) small molecule agonists, cell-based qHTS assay (AID 1963590). An outline of the steps: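 Cells carrying a CRE-driven beta-lactamase reporter (HEK 293T) are seeded, incubated overnight (18 h), and treated with test compounds for 3 h at 37 C; reporter activity is then detected with a FRET substrate after 2 h at room temperature.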
Assay [14] in a line: cAMP Responsive Elements (CRE) small molecule antagonists, cell-based qHTS assay (AID 1963591; active = well fitted inhibition curve with a large enough effect in the signal ratio in the repeat runs, not every such curve was filed as active; the % refers to the signal ratio; also: potency is read from the fitted curve at half-maximal effect). A digest of the protocol:
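Cells (CRE-bla HEK 293T, DMEM with 10% dialyzed FBS and 25 mM HEPES) are seeded and incubated 18 h. Compounds are added with NKH477 agonist at 0.25 uM final for 3 h, then FRET substrate for 2 h.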

Assay [15] concerns the target Beta-2 adrenergic receptor (Homo sapiens) (UniProt P07550). Kind of assay: Adrenergic beta2 receptor (ADRB2) small molecule antagonists, cell-based qHTS assay (AID 1963592). Also: series mostly up to about 92 µM; nearly all actives have a fitted effect of over 50% in size. An outline of the steps:
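Assay format: CHO-ADRB2 cells, 18-20hr seeding at 37C/5% CO2, then compound plus 1nM isoproterenol agonist mix for 0.5hr RT. Homogeneous time-resolved fluorescence cAMP detection after 1hr, expressed as 665/615 nm ratio.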

Assay [16] has as its target D(2) dopamine receptor (Homo sapiens) (UniProt P14416). Kind of assay: Dopamine D2 receptor (DRD2) small molecule agonists, cell-based qHTS assay (AID 1963594). Also: nearly all actives have a fitted effect of over 35% in size. An outline of the steps:
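cAMP accumulation in DRD2-HEK293 cells measured by HTRF after 1 h detection; compounds added 10 min before NKH477 (200nM […]) forskolin-analogue stimulation, 30 min at room temperature, with Ro20-1724 present at 0.1 mM final.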

For assay [17] the target is unchanged. Kind of assay: Dopamine D2 receptor (DRD2) small molecule antagonists, cell-based qHTS assay (AID 1963595; active = well fitted inhibition curve with a large enough effect in the signal ratio in the repeat runs, with a control signal flat; the % refers to the signal ratio). An outline of the steps: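 HTRF cAMP read-out at 665 and 620 nm emission (340 nm excitation). Antagonist mode: compounds were tested against 12 nM quinpirole in DRD2-HEK293 cells, with 200 nM NKH477 raising cAMP and 0.1 mM Ro20-1724 blocking its breakdown.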

Assay [18] in a line: p53 small molecule agonists, cell-based qHTS assay with rat liver microsomes: qHTS cell viability counter screen (AID 1963580). Also: nearly all actives have a fitted effect of over 45% in size. Also: potency is read from the fitted curve at half-maximal effect. An outline of the steps:
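Rat liver microsome (0.5 mg/mL final) and NADPH (0.5 mg/mL final) co-incubation with compounds for 16 h at 37 C on HCT-116 p53RE-bla cells; cytotoxicity taken from intracellular ATP luminescence.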

Assay [19] has as its target Beta-2 adrenergic receptor (Homo sapiens) (UniProt P07550). Kind of assay: Adrenergic beta2 receptor (ADRB2) small molecule agonists, cell-based qHTS assay (AID 1963593).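 Also: CHO cells stably overexpressing human ADRB2.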 A digest of the protocol: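 CHO cells stably over-expressing ADRB2 were plated overnight at 37C, then dosed with compounds plus a stimulation mix containing 100uM IBMX and 25uM Ro-20-1724 for 0.5hr at room temperature. cAMP was measured by HTRF competition, 1hr.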

Assay [20] in a line: G protein-coupled receptor (GPCR) small molecule agonists, calcium flux assay: HEK293 wild type cell line counter screen (AID 1920065). An outline of the steps:
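Seed cells, incubate 18 h (37 C, 5% CO2); add calcium dye, 1 h at 37 C; pin-transfer compounds, ATP control or DMSO; read fluorescence 480/540 nm each second for 3 min.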

The source of these data is PubChem BioAssay (Tox21).

“And” between values parts separate entries of the source, which are not always exact repeats. Equal entries are not always repeated. Records with an inconclusive call do not appear. More than one record can exist for a structure, and the calls need not agree. The source made the active and inactive calls. Unless noted, calls follow the shape of the full dose curve.

Chain of D(2) dopamine receptor (Homo sapiens) (P14416 whole entry, looked up): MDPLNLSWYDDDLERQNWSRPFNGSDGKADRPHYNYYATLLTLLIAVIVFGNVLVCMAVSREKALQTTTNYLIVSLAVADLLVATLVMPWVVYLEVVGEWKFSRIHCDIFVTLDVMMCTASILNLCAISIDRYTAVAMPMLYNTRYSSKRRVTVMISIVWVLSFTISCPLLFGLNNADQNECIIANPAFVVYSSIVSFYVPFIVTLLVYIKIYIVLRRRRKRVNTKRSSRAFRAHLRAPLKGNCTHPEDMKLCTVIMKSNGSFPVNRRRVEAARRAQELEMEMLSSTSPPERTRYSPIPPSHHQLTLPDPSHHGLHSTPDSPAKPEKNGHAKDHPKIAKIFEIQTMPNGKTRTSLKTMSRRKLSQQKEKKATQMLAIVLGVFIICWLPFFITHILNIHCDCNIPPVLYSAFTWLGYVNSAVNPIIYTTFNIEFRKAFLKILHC
Chain of Beta-2 adrenergic receptor (Homo sapiens) (P07550 whole entry, looked up): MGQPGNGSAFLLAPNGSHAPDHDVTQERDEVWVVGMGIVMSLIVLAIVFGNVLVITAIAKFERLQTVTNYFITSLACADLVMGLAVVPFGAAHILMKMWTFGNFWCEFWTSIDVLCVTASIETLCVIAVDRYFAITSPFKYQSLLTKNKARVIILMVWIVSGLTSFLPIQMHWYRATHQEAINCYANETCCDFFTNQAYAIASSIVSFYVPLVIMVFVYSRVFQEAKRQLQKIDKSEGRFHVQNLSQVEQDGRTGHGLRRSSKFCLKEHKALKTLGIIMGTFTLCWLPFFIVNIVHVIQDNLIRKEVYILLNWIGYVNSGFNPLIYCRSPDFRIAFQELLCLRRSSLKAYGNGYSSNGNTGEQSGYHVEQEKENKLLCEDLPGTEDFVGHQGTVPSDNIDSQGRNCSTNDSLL
Chain of Muscarinic acetylcholine receptor M1 (Homo sapiens) (P11229 whole entry, looked up): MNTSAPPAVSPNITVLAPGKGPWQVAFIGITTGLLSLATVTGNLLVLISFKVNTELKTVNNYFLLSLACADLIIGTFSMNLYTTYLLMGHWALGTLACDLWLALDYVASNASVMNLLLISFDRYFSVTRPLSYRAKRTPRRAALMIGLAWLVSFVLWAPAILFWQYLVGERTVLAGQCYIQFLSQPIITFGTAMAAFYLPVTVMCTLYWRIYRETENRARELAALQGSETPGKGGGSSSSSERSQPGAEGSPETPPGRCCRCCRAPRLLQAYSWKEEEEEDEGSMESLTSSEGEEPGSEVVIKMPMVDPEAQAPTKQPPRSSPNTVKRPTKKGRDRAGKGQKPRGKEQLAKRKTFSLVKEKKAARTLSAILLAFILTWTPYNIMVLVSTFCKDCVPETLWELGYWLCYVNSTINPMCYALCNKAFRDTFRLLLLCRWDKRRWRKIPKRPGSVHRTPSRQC
Chain of 5-hydroxytryptamine receptor 2A (Homo sapiens) (P28223 whole entry, looked up): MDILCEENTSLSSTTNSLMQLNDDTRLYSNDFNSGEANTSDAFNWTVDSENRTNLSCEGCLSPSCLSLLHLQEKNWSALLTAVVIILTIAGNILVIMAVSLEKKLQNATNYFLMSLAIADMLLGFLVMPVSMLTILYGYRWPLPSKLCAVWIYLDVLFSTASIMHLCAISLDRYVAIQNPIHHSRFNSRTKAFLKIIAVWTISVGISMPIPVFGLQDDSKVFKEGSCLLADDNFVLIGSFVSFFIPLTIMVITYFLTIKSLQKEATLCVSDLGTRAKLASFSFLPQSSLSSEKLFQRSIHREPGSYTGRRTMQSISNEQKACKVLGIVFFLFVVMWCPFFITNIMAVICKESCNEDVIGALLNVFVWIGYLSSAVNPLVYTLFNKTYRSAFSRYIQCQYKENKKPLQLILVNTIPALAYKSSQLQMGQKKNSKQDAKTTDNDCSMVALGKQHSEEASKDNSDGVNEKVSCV
Chain of KiSS-1 receptor (Homo sapiens) (Q969F8 whole entry, looked up): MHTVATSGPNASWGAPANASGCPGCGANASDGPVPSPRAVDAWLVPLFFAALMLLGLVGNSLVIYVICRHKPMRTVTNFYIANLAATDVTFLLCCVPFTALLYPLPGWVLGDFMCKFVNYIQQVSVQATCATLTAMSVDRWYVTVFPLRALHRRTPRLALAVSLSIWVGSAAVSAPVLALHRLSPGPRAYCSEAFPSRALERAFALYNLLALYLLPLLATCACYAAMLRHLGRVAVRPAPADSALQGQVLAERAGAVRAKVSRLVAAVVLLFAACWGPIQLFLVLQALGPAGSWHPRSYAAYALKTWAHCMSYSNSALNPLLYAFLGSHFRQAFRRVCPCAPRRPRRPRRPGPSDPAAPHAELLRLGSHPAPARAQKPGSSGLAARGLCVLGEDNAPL
Chain of Gonadotropin-releasing hormone receptor (Homo sapiens) (P30968 whole entry, looked up): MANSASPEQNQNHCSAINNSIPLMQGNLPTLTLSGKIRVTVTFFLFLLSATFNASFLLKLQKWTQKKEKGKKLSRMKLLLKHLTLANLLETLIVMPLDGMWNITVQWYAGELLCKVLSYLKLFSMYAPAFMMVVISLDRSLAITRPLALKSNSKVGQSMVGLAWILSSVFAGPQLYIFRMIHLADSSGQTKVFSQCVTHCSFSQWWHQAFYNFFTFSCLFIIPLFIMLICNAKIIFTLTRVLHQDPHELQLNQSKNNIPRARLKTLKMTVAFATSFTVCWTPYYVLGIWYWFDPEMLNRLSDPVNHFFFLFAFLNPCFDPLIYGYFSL

As to `C=Cc1cccc(C)c1`, the Potency entry in assay [1], in [2], in assay [3], in assay [4], in [5] and in [6] was “inactive” each time. Besides, the Potency entry in assay [7], in assay [8], in [9], in assay [10], in assay [11] and in assay [12] was “inactive” in each case. The Potency entry in assay [13], in [14], in assay [15], in [16] and in assay [17] was “inactive” each time.
As to `CCCCCCCCCCCCOC(=O)c1cc(O)c(O)c(O)c1`, the Potency is 30.5 µM (active) and 27.3 µM (active) in [1]; 40.6 µM (active) in assay [18]; 40.6 µM (active) and 40.8 µM (active) in assay [8]; 10.9 µM (active) and inactive in assay [10]; 21.6 µM (active) and 45.2 µM (active) in assay [14]. The Potency entry in assay [2], in [3], in assay [4], in assay [5], in assay [9] and in assay [11] was “inactive” throughout. The Potency entry in assay [12], in assay [15] and in assay [19] was “inactive” in each case.
Consider `OC[C@]1(O)OC[C@@H](O)[C@H](O)[C@@H]1O`, for which the Potency entry in [1], in assay [2], in [3], in assay [20], in assay [5] and in [6] was “inactive” throughout. Moreover, the Potency result in assay [7], in [18], in [8], in assay [9], in [10] and in assay [11] was “inactive” in each case. Besides, the Potency entry in assay [12], in assay [13], in assay [14], in assay [15], in assay [19] and in [16] was “inactive” each time. Moreover, the Potency result in assay [17] was “inactive”.
As to `C=CN1CCCC1=O`, the Potency entry in assay [1], in assay [2], in assay [3], in [20], in [5] and in assay [6] was “inactive” each time. Besides, the Potency result in [7], in assay [18], in assay [8], in assay [9], in assay [10] and in [11] was “inactive” throughout. Moreover, the Potency result in [12], in assay [13], in assay [14], in [15], in [16] and in assay [17] was “inactive” each time.
`Cc1cn([C@H]2C[C@H](N=[N+]=[N-])[C@@H](CO)O2)c(=O)[nH]c1=O`: the Potency result in assay [1], in [2], in assay [3], in assay [4], in assay [5] and in assay [6] was “inactive” in each case. Further, the Potency result in [7], in [18], in [13], in assay [14], in assay [15] and in assay [19] was “inactive” throughout. Further, the Potency entry in [16] and in [17] was “inactive” throughout.
On to `[Na+]`, for which the Potency result in assay [1], in assay [2], in assay [3], in assay [20], in [5] and in assay [6] was “inactive” in each case. The Potency result in assay [7], in [18], in assay [8], in assay [9], in [10] and in [11] was “inactive” in each case. The Potency entry in assay [12], in [13], in assay [14], in [15], in [19] and in assay [16] was “inactive” each time. Besides, the Potency result in assay [17] is “inactive”.
On to `CC(=O)C(C)C`, for which the Potency result in [1], in [2], in assay [3], in assay [20], in [5] and in [6] was “inactive” each time. Also, the Potency entry in assay [7], in assay [18], in [8], in [9], in assay [10] and in [11] was “inactive” in each case. In addition, the Potency entry in [12], in [13], in assay [14], in assay [15], in [19] and in assay [17] was “inactive” each time.
